# Most compounds without a hit are left out; they make up all but 2.2% or so of the library.
# Mito fusion act: qHTS Assay for Small Molecule Inhibitors of Mitochondrial Division or Activators of Mitochondrial Fusion. S. cerevisiae fusion-defective mutant growth rescue, CellTiterGlo 48 h. Potency, µM (series often up to 46.1 µM), for inactives: at the highest dose growth rescue (activation), usual class: activators. 320,000 compounds, 0.23% hits. AID 485298, 2010; also: % of control where 0% means no effect; nearly all actives have a fitted effect of over 45% in size
#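 Luminescent cell viability in 1536-well qHTS format served as the measure of rescued growth in ts fusion-mutant S. cerevisiae cultured on non-fermentable YPEG for 48 hours at 37C.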
# FUS suppressor: qHTS for Suppressors of FUS Proteinopathy: Primary screen using FUS-linked yeast assay; Potency, µM (top dose mostly 76.6 µM), actives largely listed as activators; S. cerevisiae FUS-expressing, growth rescue, OD600, 24 h; 390,000 compounds, 0.24% hits;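 also: plate controls were DMSO vehicle for no effect and reference control for full effect; nearly all actives have a fitted effect of over 55% in size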
#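 Quantitative HTS measuring growth restoration of FUS-toxic yeast. Galactose-induced cells (OD 0.005) were exposed 24hr at 30C to compounds at several concentrations, then absorbance at 600 nm was recorded.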
# Abeta yeast res: qHTS for compounds that reverse cellular toxicity of Amyloid beta (A-beta) peptide in yeast: Primary Screen; 410,000 compounds, 0.063% hits; yeast expressing A-beta42, growth rescue, OD600, 48 h; response scale: 0% DMSO, 100% iron-clioquinol control; Potency, µM (titrated, usually from 46.1 µM), most hits filed as activators; AID 1347071, 2019; also: nearly all actives have a fitted effect of over 55% in size
#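 Yeast A-beta toxicity model in growth medium with pinned compounds, 48 h at 30 C; growth read as absorbance at 600 nm. Normalized to FeCl3/clioquinol equimolar mix (positive) and DMSO (negative).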
# aSyn yeast inh: qHTS of alpha-syn Inhibitors. Yeast expressing alpha-synuclein, growth rescue, BacTiter-Glo, 24 h. Potency, µM (top dose mostly 46.1 µM), for the others: top-dose growth rescue (activation), hits mostly activators. 370,000 compounds, 0.14% hits. AID 652106, 2013; also: % of control where 0% means no effect; nearly all actives have a fitted effect of over 65% in size
#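 Galactose-induced alpha-syn yeast (OD600=0.02, raffinose-pregrown) + pinned cpd, 24 hr, 30 deg C; growth by BacTiter-Glo luminescence. Growth restoration scores as activation.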
# TDP43 rescue: qHTS of TDP-43 Inhibitors. TDP-43 expressing yeast growth rescue, BacTiter-Glo, 24 h. Potency, µM (titrated, usually from 46.1 µM), for the others: top-dose growth rescue (activation), usual class: activators. 410,000 compounds, 1.8% hits. AID 652104, 2013; also: % of control where 0% means no effect; nearly all actives have a fitted effect of over 50% in size
#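 Yeast expressing TDP-43 (pregrown in raffinose, seeded at OD600=0.02 in galactose medium) exposed to compounds 24 hr at 30 deg C. Growth read by BacTiter-Glo luminescence; rescue of toxicity appears as increased signal.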
# The depositor's hits bear a star; i = inactive; ? = inconclusive; / = no result given. Calls follow the shape of the dose curve; as a rule, active = well fitted curve in the direction sought with a large enough effect; inconclusive = small, poorly fitted or top-dose-only effect, or another doubt; inactive = no such curve, though single readings can be large; an effect the other way counts as inactive or inconclusive. Potency is read from the fitted curve at half-maximal effect.
SMILES,Mito fusion act,FUS suppressor,Abeta yeast res,aSyn yeast inh,TDP43 rescue
CCOC(=O)[C@@]12CCCC3=C1N(CCC3)C(=O)[C@H]2CC(=O)NCc1cccs1,/,i,/,/,/
CC(=O)c1ccc(-c2[nH]c3ccccc3c2CCN2C(=O)c3ccccc3C2=O)cc1,/,i,i,0.0%,19.4%
COc1ccc(NC(=O)C2C3C=CC4(O3)C2C(=O)N(CCN2CCCCC2)C4C(=O)NC2CCCC(C)C2C)cc1 (stereo not drawn),31.6µM*,i,i,1.2%,-9.3%
Cc1cc(C)c(NC(=O)COC(=O)C2CCC2)c(Cl)c1,-0.6%,i,i,-6.0%,17.4%
CCc1ccc(S(=O)(=O)N(C(=O)c2ccncc2)c2ccc3oc(C)c(C(=O)OC)c3c2)cc1,/,i,i,/,20µM*
COc1ccc(C(=O)Nc2ccc3nc(SCC(=O)N(C)c4ccccc4)sc3c2)cc1,/,?,i,/,22.4µM*
O=C(CCCCCN1C(=O)C2C3C=CC(C3)C2C1=O)Nc1ccc2ncccc2c1 (stereo not drawn),/,i,/,/,/
COc1ccc(-c2cc(C(=O)OC3CCOC3=O)c3ccccc3n2)cc1 (stereo not drawn),0.0%,i,i,-5.5%,15.8µM*
CCOC(=O)Nc1cccc(OCC(=O)Nc2ccccc2OC)c1,-3.8%,i,i,-7.5%,15.8µM*
COc1ccc(C(O)c2nc(-c3cccc(O)c3)cs2)cc1 (stereo not drawn),/,i,?,?,20µM*
N/C(Cc1ccc([N+](=O)[O-])cc1)=N\OC(=O)Cc1ccccc1,14.0%,i,i,-8.1%,?
O=C(c1ccc(O)cc1)c1ccc(Cl)cc1,6.3%,i,i,10.3%,11.2µM*
O=C(NC1CC1)C1Nc2ccc(OC(F)(F)F)cc2C2C=CCC12 (stereo not drawn),/,i,i,-7.4%,4.6%
CCOC(=O)c1sc(Nc2nc3cc4c(cc3s2)OCO4)cc1C,17.6%,i,i,4.2%,18.9%
CC(C)(C)c1ccc(Nc2n[nH]c3ccccc23)cc1,/,?,i,6.0%,35.5µM*
COCCN=c1scc(-c2ccccc2)n1/N=C/c1c[nH]c2ccccc12,?,i,i,1.7%,11.2µM*
Cc1ccc(CCNC(=O)C2CCCN(S(=O)(=O)c3c(C)noc3/C=C/N(C)C)C2)cc1 (stereo not drawn),-0.1%,20µM*,i,0.0%,8.7%
CC(C)(C)Cc1c(-c2ccc(Cl)cc2)nc2ccc(Br)cn12,/,i,i,0.3%,35.5µM*
CNC(=O)c1ccsc1NC(=O)c1ccc2c(c1)CCCC2,5.62µM*,i,i,-19.5%,19.1%
O=C(NN=Cc1ccccc1C(F)(F)F)c1cc(-c2ccc(Cl)cc2)n[nH]1,/,i,/,/,/
COc1ccc2c(c1)CC/C2=N\OC(=O)c1ccccc1OC,35.5µM*,i,i,-56.9%,?
COc1ccc(/C(C)=N/NC(=O)Cc2cc(=O)[nH][nH]2)cc1OC,/,i,/,/,/
O=C(Nc1c(O)c2ccccc2oc1=O)c1ccccc1Cl,/,i,i,/,2.51µM*
COc1ccc(C2CC(=O)N(Cc3ccc(F)cc3)c3ccccc3S2)cc1 (stereo not drawn),/,i,i,11.4%,15.8µM*
CN(C)c1ccc(C2C=C(c3ccc(Cl)cc3OC(F)F)Nc3ncnn32)cc1 (stereo not drawn),20.8%,?,i,14.9%,-6.9%
SMILES,Mito fusion act,FUS suppressor,Abeta yeast res,aSyn yeast inh,TDP43 rescue
CCN1C(=O)CSC1=Nc1ccc(OC)cc1,1.1%,i,i,6.9%,17.4%
CC(C)CNC(=O)c1cccc2c(-c3cccnc3)coc12,/,i,i,-0.1%,20.6%
CN(c1ncnc(N)c1[N+](=O)[O-])C1CCCCC1,-0.9%,i,i,4.5%,12.6µM*
COc1ccccc1NC(=O)Nc1nn(C)c2cccc(N(C)C)c12,7.8%,?,i,-41.7%,20µM*
FC(F)(F)c1cccc(N2CCN(C(=S)Nc3nccc4ccccc34)CC2)c1,/,i,/,/,/
O=C(CN1C(=O)c2ccccc2C1=O)Nc1ccc(S(=O)(=O)N2CCOCC2)cc1,-6.2%,i,i,-0.8%,-10.5%
O=C(Nc1ccc2c(c1)OCCO2)C(c1ccccc1F)n1c(=O)c(-c2cc3ccccc3[nH]2)nc2ccccc21 (stereo not drawn),/,i,i,19.1%,35.6%
O=[N+]([O-])c1ccc(O)c(/C=N/Nc2ncnc3c2cnn3-c2ccccc2)c1,12.0%,i,i,3.7%,7.94µM*
CCN1CCCCC(NC(=O)COCc2ccccc2)C1=O (stereo not drawn),/,i,/,/,/
COC(=O)c1ccccc1NC(=O)CCc1ccccc1,21.9%,i,i,-3.2%,10µM*
CCCCN(C)C(=O)c1ccc2c(c1)N(Cc1cccc(Cl)c1)C(=O)c1ccccc1S2=O (stereo not drawn),/,?,i,/,18.2%
Nc1ccc(C(=O)N/N=C/c2cccc(Oc3ccccc3)c2)cc1,-3.2%,i,i,0.1%,12.6µM*
O=C(/C=C/c1cccs1)NC(=S)NNC(=O)c1ccccc1O,-3.1%,i,i,11.3%,-31.8%
CCCCN(C)c1c2c(nc3ncnn13)CCCC2,/,i,/,/,/
COc1cccc(-c2nnc(SCc3cccnc3)o2)c1,10.6%,i,i,21.2%,12.6µM*
C[C@H](Cc1ccc(O)c(O)c1)[C@@H](C)Cc1ccc(O)c(O)c1,13µM*,/,/,?,/
C[C@H]1C(c2ccc(F)cc2)=NN(c2ccccc2)[C@@H]1CO,/,i,?,18.2%,17.8µM*
O=c1c(Cl)c(N2CCOCC2)cnn1-c1ncc(C(F)(F)F)cc1Cl,2.6%,i,i,-0.3%,0.0%
CCN(CC)C(=O)CC[C@H]1CC[C@]2(CCCN(CC3CC3)C2)O1,/,i,/,/,/
COc1ccc(C(=O)NNC(=S)NC(=O)C(C)(C)C)cc1,-10.8%,i,5.62µM*,?,-59.9%
C/C(=N\NC(=S)NCc1ccccc1)c1ccc2c(c1)OCCO2,27.1%,i,i,-1.7%,12.6µM*
Cc1ccc(NC(=O)CSc2nnc(-c3ccccc3F)n2-c2ccccc2)c(C)c1,/,i,/,/,/
Cc1ccc(S(=O)(=O)N2[C@@H](c3ccc(F)cc3)C(C(=O)O)=CC[C@H]2c2cccc(Cl)c2)cc1,-3.5%,i,i,0.5%,22.4µM*

# Bioassay records (PubChem BioAssay)
